The text below walks through data of the supplement of paper PMC12819154, “High-throughput peptide-centric local stability assay extends protein–ligand identification to membrane proteins, tissues and bacteria” (Nature Structural & Molecular Biology, 2025).
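Further: lysate desalted by size exclusion to strip endogenous ATP, peptide intensities built from DIA-NN precursor signals, and peptides missing any value discarded before comparison.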

Sequence of UniProt P15043 (P15043 whole entry): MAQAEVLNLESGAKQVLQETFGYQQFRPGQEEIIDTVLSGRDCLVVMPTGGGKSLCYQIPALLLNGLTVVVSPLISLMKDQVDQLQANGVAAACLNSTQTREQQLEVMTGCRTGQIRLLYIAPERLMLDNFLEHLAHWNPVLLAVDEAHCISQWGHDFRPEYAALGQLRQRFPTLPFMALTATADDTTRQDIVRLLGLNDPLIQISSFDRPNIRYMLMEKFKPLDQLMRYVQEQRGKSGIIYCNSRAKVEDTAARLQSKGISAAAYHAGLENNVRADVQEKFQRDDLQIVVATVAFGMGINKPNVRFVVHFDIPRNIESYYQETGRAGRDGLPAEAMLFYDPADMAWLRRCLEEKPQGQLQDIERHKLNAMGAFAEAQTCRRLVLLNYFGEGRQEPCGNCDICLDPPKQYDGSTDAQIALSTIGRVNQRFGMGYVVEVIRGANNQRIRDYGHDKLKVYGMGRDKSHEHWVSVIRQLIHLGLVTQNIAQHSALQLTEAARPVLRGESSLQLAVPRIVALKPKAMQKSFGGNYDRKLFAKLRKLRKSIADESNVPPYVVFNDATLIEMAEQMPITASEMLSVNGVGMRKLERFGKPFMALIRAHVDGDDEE
Sequence of UniProt P0CF91 (P0CF91 whole entry): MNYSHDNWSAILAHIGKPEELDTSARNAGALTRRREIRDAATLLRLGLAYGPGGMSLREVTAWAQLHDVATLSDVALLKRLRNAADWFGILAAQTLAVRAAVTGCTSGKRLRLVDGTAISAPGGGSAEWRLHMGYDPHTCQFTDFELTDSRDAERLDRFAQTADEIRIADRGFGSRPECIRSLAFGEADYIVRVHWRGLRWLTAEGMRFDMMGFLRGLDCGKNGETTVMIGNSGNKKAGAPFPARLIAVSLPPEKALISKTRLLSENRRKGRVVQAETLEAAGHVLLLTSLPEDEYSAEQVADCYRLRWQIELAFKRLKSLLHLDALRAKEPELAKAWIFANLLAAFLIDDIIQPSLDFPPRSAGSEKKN
Sequence of UniProt P37177 (P37177 whole entry): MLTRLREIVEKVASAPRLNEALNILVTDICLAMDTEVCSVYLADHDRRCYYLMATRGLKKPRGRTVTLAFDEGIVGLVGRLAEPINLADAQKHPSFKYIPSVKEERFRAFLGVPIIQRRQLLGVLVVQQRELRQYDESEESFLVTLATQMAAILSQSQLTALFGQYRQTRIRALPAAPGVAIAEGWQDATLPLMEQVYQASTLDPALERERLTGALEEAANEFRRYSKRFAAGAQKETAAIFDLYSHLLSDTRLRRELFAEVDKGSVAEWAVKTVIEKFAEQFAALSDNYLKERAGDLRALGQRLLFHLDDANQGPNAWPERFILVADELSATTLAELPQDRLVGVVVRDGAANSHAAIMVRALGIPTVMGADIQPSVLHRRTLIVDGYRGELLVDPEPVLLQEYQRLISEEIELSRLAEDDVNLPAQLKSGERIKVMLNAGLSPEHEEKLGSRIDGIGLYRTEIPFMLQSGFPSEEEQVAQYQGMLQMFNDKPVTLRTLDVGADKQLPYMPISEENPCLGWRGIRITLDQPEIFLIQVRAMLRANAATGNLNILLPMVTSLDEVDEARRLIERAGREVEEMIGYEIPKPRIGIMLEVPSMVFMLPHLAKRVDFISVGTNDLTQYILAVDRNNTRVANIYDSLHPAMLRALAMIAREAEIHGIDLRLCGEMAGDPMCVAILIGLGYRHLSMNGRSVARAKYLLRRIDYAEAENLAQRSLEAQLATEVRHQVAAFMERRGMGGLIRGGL
Sequence of UniProt P51024 (P51024 whole entry): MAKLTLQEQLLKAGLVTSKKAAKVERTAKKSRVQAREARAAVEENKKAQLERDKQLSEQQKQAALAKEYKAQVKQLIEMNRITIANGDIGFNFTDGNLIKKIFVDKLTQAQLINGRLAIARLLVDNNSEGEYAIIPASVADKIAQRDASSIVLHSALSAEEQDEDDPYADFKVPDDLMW
Sequence of UniProt P31548 (P31548 whole entry): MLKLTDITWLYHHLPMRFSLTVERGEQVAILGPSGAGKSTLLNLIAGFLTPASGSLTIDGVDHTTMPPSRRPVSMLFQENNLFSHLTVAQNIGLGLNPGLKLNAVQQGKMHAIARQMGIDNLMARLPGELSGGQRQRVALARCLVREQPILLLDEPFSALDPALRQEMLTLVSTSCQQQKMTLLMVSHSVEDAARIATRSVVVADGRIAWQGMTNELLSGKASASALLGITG
Sequence of UniProt P27241 (P27241 whole entry): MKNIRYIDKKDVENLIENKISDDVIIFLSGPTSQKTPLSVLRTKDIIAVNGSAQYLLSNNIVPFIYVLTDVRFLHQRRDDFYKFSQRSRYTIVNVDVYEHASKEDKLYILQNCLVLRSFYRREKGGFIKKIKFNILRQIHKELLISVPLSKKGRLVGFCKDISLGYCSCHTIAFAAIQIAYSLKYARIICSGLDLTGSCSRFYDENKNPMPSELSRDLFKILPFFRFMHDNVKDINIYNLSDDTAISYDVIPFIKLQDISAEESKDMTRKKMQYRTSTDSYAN
Sequence of UniProt P30958 (P30958 whole entry): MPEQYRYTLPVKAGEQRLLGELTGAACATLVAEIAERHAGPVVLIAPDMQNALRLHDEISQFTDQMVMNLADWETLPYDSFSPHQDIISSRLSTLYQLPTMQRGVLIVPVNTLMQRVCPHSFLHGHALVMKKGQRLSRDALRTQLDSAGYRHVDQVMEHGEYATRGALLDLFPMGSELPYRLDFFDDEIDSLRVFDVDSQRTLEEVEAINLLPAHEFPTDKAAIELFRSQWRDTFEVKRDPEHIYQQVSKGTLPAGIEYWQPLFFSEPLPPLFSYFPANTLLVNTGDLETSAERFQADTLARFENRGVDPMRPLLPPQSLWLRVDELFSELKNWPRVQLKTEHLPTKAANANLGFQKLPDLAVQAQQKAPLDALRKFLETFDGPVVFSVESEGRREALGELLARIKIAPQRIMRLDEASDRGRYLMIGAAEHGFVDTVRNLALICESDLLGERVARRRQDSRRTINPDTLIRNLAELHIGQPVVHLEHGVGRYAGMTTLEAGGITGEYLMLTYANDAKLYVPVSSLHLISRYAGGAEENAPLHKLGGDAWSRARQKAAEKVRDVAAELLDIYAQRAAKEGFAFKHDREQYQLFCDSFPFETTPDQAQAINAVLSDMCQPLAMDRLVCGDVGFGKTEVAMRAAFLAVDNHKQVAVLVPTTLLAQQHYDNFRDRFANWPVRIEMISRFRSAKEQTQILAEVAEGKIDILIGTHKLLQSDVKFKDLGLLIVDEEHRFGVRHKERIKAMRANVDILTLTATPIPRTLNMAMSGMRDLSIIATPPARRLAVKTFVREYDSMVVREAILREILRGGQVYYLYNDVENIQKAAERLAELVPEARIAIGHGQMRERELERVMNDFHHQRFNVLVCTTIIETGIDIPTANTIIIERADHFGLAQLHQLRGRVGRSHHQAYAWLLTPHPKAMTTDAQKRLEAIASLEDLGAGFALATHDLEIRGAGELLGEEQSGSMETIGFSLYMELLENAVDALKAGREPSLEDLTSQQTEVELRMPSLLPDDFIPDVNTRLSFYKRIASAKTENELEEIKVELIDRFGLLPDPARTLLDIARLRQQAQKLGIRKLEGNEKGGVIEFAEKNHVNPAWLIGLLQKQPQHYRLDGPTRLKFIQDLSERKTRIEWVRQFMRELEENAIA
Sequence of UniProt P37024 (P37024 whole entry): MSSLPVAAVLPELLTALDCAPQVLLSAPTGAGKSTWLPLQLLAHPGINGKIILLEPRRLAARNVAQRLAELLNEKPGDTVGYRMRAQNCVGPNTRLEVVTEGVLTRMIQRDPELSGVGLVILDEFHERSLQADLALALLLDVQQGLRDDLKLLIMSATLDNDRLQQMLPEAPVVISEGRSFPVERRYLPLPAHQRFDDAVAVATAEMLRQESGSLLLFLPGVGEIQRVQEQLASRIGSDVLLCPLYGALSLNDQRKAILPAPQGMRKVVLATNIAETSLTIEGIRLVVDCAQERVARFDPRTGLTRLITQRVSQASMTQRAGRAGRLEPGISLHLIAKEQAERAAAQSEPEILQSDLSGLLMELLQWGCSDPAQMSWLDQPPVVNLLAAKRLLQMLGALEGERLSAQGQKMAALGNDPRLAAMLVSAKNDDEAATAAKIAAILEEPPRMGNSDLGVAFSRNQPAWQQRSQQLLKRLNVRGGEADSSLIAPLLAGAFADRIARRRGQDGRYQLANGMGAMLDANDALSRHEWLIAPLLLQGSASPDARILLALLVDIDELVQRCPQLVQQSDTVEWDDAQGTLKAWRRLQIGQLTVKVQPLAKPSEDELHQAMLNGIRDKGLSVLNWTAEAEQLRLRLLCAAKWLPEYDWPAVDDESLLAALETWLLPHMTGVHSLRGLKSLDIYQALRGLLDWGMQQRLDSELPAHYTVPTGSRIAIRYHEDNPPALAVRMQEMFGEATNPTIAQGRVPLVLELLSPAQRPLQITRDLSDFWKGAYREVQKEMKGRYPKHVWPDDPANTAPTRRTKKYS
Sequence of UniProt P0A9L3 (P0A9L3 whole entry): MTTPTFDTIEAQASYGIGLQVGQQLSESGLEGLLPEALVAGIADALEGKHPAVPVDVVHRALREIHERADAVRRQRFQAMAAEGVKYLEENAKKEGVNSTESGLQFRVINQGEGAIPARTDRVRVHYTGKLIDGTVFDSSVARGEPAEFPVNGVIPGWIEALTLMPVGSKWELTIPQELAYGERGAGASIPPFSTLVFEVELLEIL
Sequence of UniProt P75745 (P75745 whole entry): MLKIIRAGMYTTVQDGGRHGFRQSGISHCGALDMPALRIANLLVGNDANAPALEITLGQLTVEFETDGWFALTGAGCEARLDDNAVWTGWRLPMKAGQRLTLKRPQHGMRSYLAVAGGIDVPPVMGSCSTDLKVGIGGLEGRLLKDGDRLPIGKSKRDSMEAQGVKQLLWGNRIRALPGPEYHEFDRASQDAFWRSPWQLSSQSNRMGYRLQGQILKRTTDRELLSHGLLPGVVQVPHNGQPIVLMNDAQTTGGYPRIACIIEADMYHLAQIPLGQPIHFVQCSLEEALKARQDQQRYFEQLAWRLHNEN

Compound in this experiment: Nc1ncnc2c1ncn2[C@@H]1O[C@H](COP(=O)(O)OP(=O)(O)OP(=O)(O)O)[C@@H](O)[C@H]1O [adenosine 5'-triphosphate]
The experiment can be described thus: log2 fold change of tryptic peptide abundance, ligand vs vehicle (limited proteolysis) (log2 ratio); higher = more trypsin-susceptible (destabilized). The settings on record: ligand concentration: 5 mM; sample: E. coli desalted lysate; replicate design: treated before aliquoting. The procedure: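 HT-PELSA: desalted E. coli K-12 BW25113 lysate (with 12 mM MgCl2) incubated with 5 mM ATP (pH 7) or water for 30 min at 25 C, then a 4 min trypsin pulse at 22 C. Peptides were quantified by DIA-MS (4 replicates). Value is the peptide log2 fold change (treated/control); negative = stabilized. Scale: negative = ligand-stabilized region.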
For “UniProt P15043 (peptide sequence: FGKPFMALIR, peptide start residue: 591)”, the log2 fold change was 0.672.

With “UniProt P31548 (peptide sequence: LPGELSGGQR, peptide start residue: 126)”, the log2 fold change was -0.702.

Consider “UniProt P0AAC4 (peptide sequence: SDSIVQPR, peptide start residue: 7)”, for which the log2 fold change is -0.368.

With “UniProt P27241 (peptide sequence: YTIVNVDVYEHASKEDK, peptide start residue: 90)”, the log2 fold change was -0.487.

Consider “UniProt P0A9L3 (peptide sequence: VINQGEGAIPARTDR, peptide start residue: 108)”, for which the log2 fold change came to 0.513.

In the case of “UniProt P75745 (peptide sequence: QLLWGNR, peptide start residue: 167)”, the log2 fold change is -0.312.

In the case of “UniProt P51024 (peptide sequence: QLIEMNR, peptide start residue: 75)”, the log2 fold change was -0.359.

For the target “UniProt P37177 (peptide sequence: VANIYDSLHPAMLR, peptide start residue: 636)”, the log2 fold change is 0.572.

Take “UniProt P30958 (peptide sequence: FANWPVR, peptide start residue: 673)”: the log2 fold change is -0.413.

As to “UniProt P0A9J4 (peptide sequence: HTEIDYINGFLLRR, peptide start residue: 254)”, the log2 fold change turned out to be 0.895.

Take “UniProt P0CF91 (peptide sequence: SLLHLDALR, peptide start residue: 320)”: the log2 fold change is 0.694.

Turning to “UniProt P37024 (peptide sequence: LVVDCAQER, peptide start residue: 286)”, the log2 fold change was -0.502.
